SMN2 splice enh – SMN2 splice variant enhancement; HEK293 SMN2-luciferase splicing reporter, luminescence, 30-36 h; Potency, µM (series often up to 46.1 µM), without a hit: at the highest dose activity change, positive = activation, usual class: activators; hit rate 2.8% among 210,000; also: % of control where 0% means no effect; nearly all actives have a fitted effect of over 55% in size
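qHTS luciferase splicing reporter: luminescence rises when SMN2 exon 7 is included in transfected HEK293 cells. Compound exposure lasted 30-36 h at 37C, with 4.5 mM final sodium butyrate as control, followed by a ONE-Glo read.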
FLuc counter – counter-screen for miR-21 project: firefly luciferase inhibitors or activators | P08659 | purified FLuc, Km substrates, luminescence inhibition | Potency, µM (series often up to 57.5 µM), for the others: top-dose activity change, negative = inhibition, usual class: inhibitors | hit rate 6.9% among 360,000 | AID 588342;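 also: plate controls were vehicle for no effect and reference inhibitor for full effect; nearly all actives have a fitted effect of over 55% in size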
Target sequence (P08659 whole entry, looked up): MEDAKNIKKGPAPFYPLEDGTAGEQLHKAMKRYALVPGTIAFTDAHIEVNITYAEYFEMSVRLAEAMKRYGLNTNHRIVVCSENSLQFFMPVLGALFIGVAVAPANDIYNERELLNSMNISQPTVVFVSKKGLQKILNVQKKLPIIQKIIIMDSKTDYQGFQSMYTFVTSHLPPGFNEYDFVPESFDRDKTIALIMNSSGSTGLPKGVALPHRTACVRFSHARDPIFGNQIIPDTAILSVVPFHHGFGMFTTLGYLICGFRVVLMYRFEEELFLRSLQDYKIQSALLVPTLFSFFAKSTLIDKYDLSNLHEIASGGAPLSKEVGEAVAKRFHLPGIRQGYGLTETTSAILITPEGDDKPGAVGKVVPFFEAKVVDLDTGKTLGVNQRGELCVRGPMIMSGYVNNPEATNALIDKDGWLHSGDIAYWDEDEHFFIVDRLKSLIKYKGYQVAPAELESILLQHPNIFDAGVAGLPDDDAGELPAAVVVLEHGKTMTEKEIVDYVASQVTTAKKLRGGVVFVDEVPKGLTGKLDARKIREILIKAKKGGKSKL
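Purified P. pyralis luciferase (10nM final) with 10uM D-luciferin and 10uM ATP (Km levels) in 50mM Tris acetate pH 7.5, 10mM Mg acetate, 0.01% Tween-20, 0.05% BSA; qHTS 6-point titration, ~60 µM downward; luminescence read.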
Rab9 prom act – Rab9 promoter activation; Huh7 Rab9 promoter-luciferase reporter, luminescence, 24 h; hit rate 2.8% among 320,000; Potency, µM (highest dose often 9.22 µM), for the others: at the highest dose activation, negative = inhibition, usual class: activators; also: % of control where 0% means no effect; nearly all actives have a fitted effect of over 60% in size
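Steps: seed 1500 Huh7 Rab9-luc cells per well, rest 2 h at 37 °C; add compound in DMSO; incubate 24 h; add luciferase reagent, 10 min ambient; read luminescence.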
ELG1 repair inh – ELG1-dependent DNA repair inhibition; Potency, µM (doses to about 46.1 µM), without a hit: at the top dose activity change, negative = inhibition, actives largely listed as inhibitors; HEK293T ELG1-luciferase reporter, luminescence, 16 h; DNA damage induced by 5-fluorouridine; hit rate 2.3% among 330,000; also: % is scaled to controls: 0 for no effect and ±100 for the full control effect; nearly all actives have a fitted effect of over 55% in size
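Step one: seed 2,000 cells per well. Step two: pin-transfer compound or DMSO alongside 5-fluorouridine. Step three: incubate 16 hr, 37 °C, 5% CO2. Step four: add ONE-Glo, wait 30 min, read luminescence.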
ELG1 genotoxic – genotoxicity induction in ELG1-luciferase HEK293T cells; HEK293T ELG1-luciferase reporter, luminescence, 16 h; Potency, µM (top dose mostly 46 µM), for inactives: at the highest dose activity change, positive = activation, hits mostly activators; hit rate 1.3% among 330,000; also: % of control where 0% means no effect; nearly all actives have a fitted effect of over 60% in size
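HEK293T cells expressing luciferase-tagged ELG1 were exposed to compound or DMSO vehicle for 16 hr at 37 °C and 5% CO2. Luciferase activity was then measured with ONE-Glo after 30 min at room temperature.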
NPC1 prom act – NPC1 promoter activation; Huh7 NPC1 promoter luciferase reporter, 24 h; Potency, µM (doses to about 9.22 µM), without a hit: at the top dose activation, most hits filed as activators; hit rate 2.4% among 320,000; also: % of control where 0% means no effect; nearly all actives have a fitted effect of over 60% in size
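Compounds in DMSO were transferred onto Huh7 NPC1-luciferase reporter cells pre-incubated 2 h; after 24 h at 37 °C, Amplite reagent was dispensed and luminescence recorded 10 min later.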
ELG1 FLuc counter – luciferase inhibition in cell-free luciferin readout for ELG1 hits. cell-free firefly luciferase luminescence counter-screen, ViewLux. shares compounds with ELG1 repair inh. hit rate 3% among 350. AID 624247. Potency, µM (highest dose often 46.1 µM), without a hit: at the highest dose activity change, negative = inhibition, usual class: inhibitors; also: % is scaled to controls: 0 for no effect and ±100 for the full control effect
ELG1 Luc conf – inhibits ELG1-dependent DNA repair in HEK293T cells, confirmed; shares compounds with ELG1 repair inh; HEK293T ELG1-luciferase levels, luminescence; cells co-treated with 5-fluorouridine; Potency, µM (highest dose often 46.1 µM), for the others: at the top dose activity change, negative = inhibition, usual class: inhibitors; hit rate 68% among 670; AID 624248; also: % is scaled to controls: 0 for no effect and ±100 for the full control effect; nearly all actives have a fitted effect of over 55% in size
ELG1-Luc MMS – inhibits ELG1-dependent repair under MMS stimulation in HEK293T cells; shares compounds with ELG1 repair inh; HEK293T luciferase-tagged ELG1 level, MMS stimulated; Potency, µM (doses to about 46.1 µM), for the others: at the top dose activity change, negative = inhibition, most hits filed as inhibitors; hit rate 53% among 670; AID 624249; also: % is scaled to controls: 0 for no effect and ±100 for the full control effect; nearly all actives have a fitted effect of over 60% in size
ELG1 5-FU – confirmation of ELG1 repair inhibitors: viability with 5FU; shares compounds with ELG1 repair inh; cell viability with 5-FU, ELG1-dependent repair; Potency, µM (series often up to 46.1 µM), for inactives: top-dose activity change, negative = viability loss, most hits filed as cytotoxic; 670 tested, under 10 active;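 also: ELG1-luc HEK293T cells cotreated with 5-fluorouridine at 10 µM final; viability measured 16 h after compound addition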
ELG1 MMS viab – confirmation of ELG1 repair inhibitors: viability with MMS. shares compounds with ELG1 repair inh. Cell viability with MMS, ELG1-dependent DNA repair. Potency, µM (series often up to 46.1 µM), without a hit: at the highest dose activity change, negative = viability loss, hits mostly cytotoxic. hit rate 33% among 670. AID 624251;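 also: ELG1-luc HEK293T cells co-treated with 10 µM MMS; viability read 16 h after compound addition; % is scaled to controls: 0 for no effect and ±100 for the full control effect; nearly all actives have a fitted effect of over 60% in size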
Cell viab unstim – affects unstimulated cell viability, ELG1 hit counter-screen; hit rate 8% among 900; shares compounds with ELG1 repair inh; Potency, µM (highest dose often 45.9 µM), for inactives: top-dose activity change, negative = loss of viability, actives largely listed as cytotoxic; cell viability counter-screen, unstimulated, luminescence;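 also: compound exposure lasted 16 hours before reading; % is scaled to controls: 0 for no effect and ±100 for the full control effect; nearly all actives have a fitted effect of over 55% in size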
FLuc enzyme – inhibits purified firefly luciferase, counter-screen for ELG1 hits | shares compounds with ELG1 repair inh | Potency, µM (titrated, usually from 57.5 µM), for inactives: top-dose activity, negative = inhibition, actives largely listed as inhibitors | hit rate 10% among 350 | purified firefly luciferase, luminescence counter-screen | AID 624253; also: % is scaled to controls: 0 for no effect and ±100 for the full control effect
Starred values were filed as active, the others as inactive; ? = inconclusive; · = not tested or not shown; [ ] = remark or other dose. This is a sample that favours compounds with a hit; in the whole collection about 9.2% have one here. Calls follow the shape of the dose curve; as a rule, active = well fitted curve in the direction sought with a large enough effect; inconclusive = small, poorly fitted or top-dose-only effect, or another doubt; inactive = no such curve, though single readings can be large; an effect the other way counts as inactive or inconclusive. Potency is read from the fitted curve at half-maximal effect.

SMILES	SMN2 splice enh	FLuc counter	Rab9 prom act	ELG1 repair inh	ELG1 genotoxic	NPC1 prom act	ELG1 FLuc counter	ELG1 Luc conf	ELG1-Luc MMS	ELG1 5-FU	ELG1 MMS viab	Cell viab unstim	FLuc enzyme
Cn1cccc1/C=N/NC(=O)Cc1ccccc1	·	-9%	9%	14%	0%	-2%	·	·	·	·	·	·	·
COc1ccc(NC(=O)C2CCN(c3ncnc4c3nc3n4CCCCC3)CC2)c(OC)c1	·	-12%	-1%	4.6µM*	-5%	0%	?	7.9µM*	32µM*	?	?	?	-9%
COc1ccc(N2CCN(C(=O)C3CCCN(c4ncnc5c4nc4n5CCCCC4)C3)CC2)cc1 (centres undefined)	·	1%	0%	3.7µM*	-12%	-7%	56%	10µM*	?	?	-7%	?	-4%
CCOC(=O)c1cc(-c2cc(OC)c(OC)c(OC)c2)nc2c1c(=O)[nH]c(=O)n2Cc1ccccc1	?	2%	-11%	13%	8.2µM*	-13%	42%	·	·	·	·	?	-5%
O=C(c1nc2nc(-c3ccccc3)cc(C(F)(F)F)n2n1)N1CCCCC1	-28%	-1%[2.3 µM]	5%	3.3µM*	-6%	-1%	·	-8%	18%	1%	-5%	-1%	·
CC(=O)Nc1ccc(SCC(=O)Nc2ccc3c(c2)OCCO3)cc1	·	·	·	?	8%	·	·	·	·	·	·	·	·
O=C(Cc1ccc(OCCCc2ccccc2)cc1)NO	·	·	·	·	·	·	·	·	·	·	·	-1%	·
Cc1ccc2scc(N3CCN(c4ccc(F)cc4)CC3)c(=O)c2c1	·	-12%	·	·	·	·	·	·	·	·	·	·	·
C=CCn1c(=S)[nH]c2ccc(Br)cc2c1=O	-7%	2%	-4%	?	-14%	0%	·	·	·	·	·	·	·
CCN=C1S/C(=C\c2ccc(OC)c(OCC)c2)C(=O)N1CC	0%	4%	-6%	1%	0%	0%	·	·	·	·	·	·	·
CCN(CC)S(=O)(=O)c1ccc2c(c1)c(=O)c(C(=O)NCc1ccccc1)cn2C	0%	-3%	·	·	·	·	·	·	·	·	·	·	·
Cc1nc(N)nc(N)c1/C=C/C(C)(C)c1ccc(Cl)cc1	-53%	4%	-26%	0.23µM*	-17%	-11%	?	7.9µM*	14µM*	?	?	0.056µM*	6%
CCCCn1c(SCC(=O)NCCCOC)nc2c(sc3ccccc32)c1=O	·	1%	·	·	·	·	·	·	·	·	·	·	·
Cn1cc(C(=O)N/N=C/c2c(O)ccc3ccccc23)ccc1=O	-93%	-17%	-41%	2.3µM*	?	-34%	·	?	3.1µM*	-15%	14µM*	?	·
Cc1c(NC(=O)c2cccc(NC(=O)Cc3ccc(Cl)cc3)c2)c(=O)n(-c2ccccc2)n1C	·	-5%	-1%	-28%	0%	-1%	·	·	·	·	·	·	·
COc1ccc(C(=O)N/C(=C/c2cccnc2)C(=O)Nc2cccc(C(C)=O)c2)cc1OC	·	-2%	-2%	5%	-1%	1%	·	·	·	·	·	·	·
COc1ccc(-c2noc(CCCC(=O)NC3CCCC3)n2)cc1	·	?	-26%	4.6µM*	-7%	-24%	·	?	5.6µM*	1%	7.1µM*	?	·
CCCCn1c(N)c(-c2nc3ccccc3o2)c2c([N+](=O)[O-])nn(CC)c(=O)c21	-8%	0%	-3%	2.1µM*	7%	-5%	·	1µM*	16%	?	-1%	-6%	·
O=c1c2c3c(sc2ncn1/N=C/c1ccco1)CCCC3	?	0%[2.3 µM]	9%	21%	7%	10%	·	·	·	·	·	·	·
CCCN1CCN(C(=O)C2CCN(c3ncnc4c3nc3n4CCCCC3)CC2)CC1	·	4%	-3%	-8%	0%	-2%	65%	-28%	?	-8%	?	-16%	-2%
CC(C)(C)OC(=O)NCCCCCNC(=O)c1ncn(Cc2ccccc2)c1C(=O)NCCCCCNC(=O)OC(C)(C)C	·	·	·	4.1µM*	-5%	·	·	7.1µM*	-12%	?	?	-7%	·
